We go through three compounds from PMC11062922 (Nature Chemical Biology, 2023).

What all share (design): species or system human, MV4-11 + K-562 + COLO205 + SK-N-BE2 + OVCAR-8
One experiment has as its system CDC42BPG. The following applies: read-out: apparent Kd, compound concentrations: 100 nM and 1000 nM (sheet 'Samples'), n = 1.
A further experiment has as its system DDR1. The following applies: read-out: apparent Kd; compound concentrations: 100 nM and 1000 nM (sheet 'Samples'), CATDS: 0.140210166469808; n = 1.
Another experiment concerns T1, DJA1.
T1 construct: gene DNAJA1
To be noted: read-out: apparent Kd; compound concentrations: 100 nM and 1000 nM (sheet 'Samples'), CATDS: 0.100265839502576; n = 1.

A further experiment concerns FLT3. To be noted: read-out: apparent Kd; compound concentrations: 100 nM and 1000 nM (sheet 'Samples'), CATDS: 0.118432535218852; n = 1.
The test system of another experiment is PIK3C3. To be noted: read-out: apparent Kd; compound concentrations: 100 nM and 1000 nM (sheet 'Samples'), CATDS: 0.105221440009215; n = 1.
The next experiment deals with PIK3CA. To be noted: read-out: apparent Kd; compound concentrations: 100 nM and 1000 nM (sheet 'Samples'), CATDS: 0.28704207187710601; n = 1.
Another experiment has as its system PIK3CG. The following applies: read-out: apparent Kd; compound concentrations: 100 nM and 1000 nM (sheet 'Samples'), CATDS: 0.108238843984754; n = 1.
The subject of a further experiment is RET. To be noted: read-out: apparent Kd; compound concentrations: 100 nM and 1000 nM (sheet 'Samples'), CATDS: 0.12612517113031699; n = 1.
For a further experiment, the system named is CDC42BPA. To be noted: read-out: apparent Kd; compound concentrations: 100 nM and 1000 nM (sheet 'Samples'), CATDS: 6.9468579457902302E-2; n = 1.
The subject of a further experiment is CDC42BPB. The following applies: read-out: apparent Kd; compound concentrations: 100 nM and 1000 nM (sheet 'Samples'), CATDS: 0.12045997656794601; n = 1.
A further experiment deals with PKN1. The following applies: read-out: apparent Kd; compound concentrations: 100 nM and 1000 nM (sheet 'Samples'), CATDS: 6.0218156247889197E-2; n = 1.
The test system of a further experiment is PRKACA. To be noted: read-out: apparent Kd; compound concentrations: 100 nM and 1000 nM (sheet 'Samples'), CATDS: 0.135293982303474; n = 1.
A further experiment has as its system PRKACB. To be noted: read-out: apparent Kd; compound concentrations: 100 nM and 1000 nM (sheet 'Samples'), CATDS: 0.11075307193468301; n = 1.
In a further experiment the test system is PRKG1. The following applies: read-out: apparent Kd; compound concentrations: 100 nM and 1000 nM (sheet 'Samples'), CATDS: 7.6658344406139403E-2; n = 1.
For another experiment, the system named is PRKX. The following applies: read-out: apparent Kd; compound concentrations: 100 nM and 1000 nM (sheet 'Samples'), CATDS: 6.23454867877557E-2; n = 1.
The test system of a further experiment is ROCK1. To be noted: read-out: apparent Kd; compound concentrations: 100 nM and 1000 nM (sheet 'Samples'), CATDS: 0.22662167781686399; n = 1.
For the next experiment, the system named is ROCK2. The following applies: read-out: apparent Kd; compound concentrations: 100 nM and 1000 nM (sheet 'Samples'), CATDS: 0.23262842536730999; n = 1.
The next experiment concerns CAMK2B. To be noted: read-out: apparent Kd; compound concentrations:100 nM and 1000 nM (sheet 'Samples'); n = 1.
The test system of a further experiment is MAPK14. The following applies: read-out: apparent Kd; compound concentrations:100 nM and 1000 nM (sheet 'Samples'); n = 1.
A further experiment deals with MAPKAPK2. To be noted: read-out: apparent Kd; compound concentrations:100 nM and 1000 nM (sheet 'Samples'); n = 1.

Like-named read-outs stand apart in the source and are kept apart here.

`CN1CCN(CCCNc2nc3ccc(Oc4ccc(NC(=O)Nc5cc(C(F)(F)F)ccc5F)cc4)cc3[nH]2)CC1.Cl` [GW700494A]: the potency estimated from few doses is 1130 nM in the experiment with CDC42BPG (CATDS: 0.120544348793502); 826 nM in the experiment on DDR1; 1780 nM with DJA1; 1170 nM in the experiment with FLT3; 1560 nM in the experiment on PIK3C3; 263 nM in the experiment with PIK3CA. Further, the potency estimated from few doses is 1450 nM with PIK3CG and 1020 nM in the experiment with RET.

Take `NCCCC(NC(=O)c1cc(Br)c(-c2ccnc3[nH]ccc23)s1)c1ccccc1.NCCCC(NC(=O)c1cc(Br)c(-c2ccnc3[nH]ccc23)s1)c1ccccc1.O=C(O)C(F)(F)F.O=C(O)C(F)(F)F` (stereo not drawn) [GSK1287544A]: the potency estimated from few doses was 735 nM in the experiment on CDC42BPA; 111 nM in the experiment with CDC42BPB; 65 nM with CDC42BPG (CATDS: 0.15429937992002599); 1750 nM in the experiment on PKN1; 85.3 nM in the experiment with PRKACA; 137 nM with PRKACB. Besides, the potency estimated from few doses in the experiment on PRKG1 is 465 nM; in the experiment on PRKX, 1370 nM; in the experiment on ROCK1, 33.3 nM; in the experiment with ROCK2 it was 31.9 nM.

As to `FC(F)(F)c1ccccc1-c1cc(-c2c[nH]nc2-c2ccccn2)ccn1` [GW679396X], the potency estimated from few doses was 628 nM in the experiment on CAMK2B, 845 nM in the experiment on MAPK14 and 941 nM with MAPKAPK2.
